RECQ1 inh: inhibitors of human RECQ1 DNA helicase | RECQ1 DNA unwinding, red fluorescence kinetic read | Potency, µM (doses to about 57.3 µM), for the others: at the top dose activity, negative = inhibition, usual class: inhibitors | 240,000 compounds, 0.54% hits | P46063 | AID 2549;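 note: potency is the fitted concentration of half-maximal effect; plate controls were vehicle for no effect and no enzyme for full effect; nearly all actives have a fitted effect of over 30% in size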
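50 nM RECQ1T1 preincubated 15 min with compound in Tris pH 8.0 buffer with MgCl2, DTT, Tween-20 and 2.5 ug/ml poly(dI-dC); started with 200 nM TAMRA/BHQ-2 forked duplex and 2 mM ATP. Unwinding read as fluorescence (525/598 nm), two reads 2 h apart.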
GCN5L2 inh: inhibitors of human GCN5L2 histone acetyltransferase; GCN5L2 HAT assay, ThioGlo1 CoA-SH fluorescence; Potency, µM (top dose mostly 58.9 µM), for the others: at the top dose activity change, negative = inhibition, hits mostly inhibitors; 390,000 compounds, 0.21% hits; AID 504327; note: potency is the fitted concentration of half-maximal effect; % is set by controls: 0 for no effect and ±100 for the full control effect
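Preincubate 20nM GCN5L2 with compound 15 min, RT → add 50uM ThioGlo1 + 75uM H3(1-25) + 70uM acetyl-CoA → read fluorescence 0 and 20 min. Primary qHTS; fluorescent artifacts likely.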
APE1 inh: blocks human APE1 abasic DNA cleavage. 350,000 compounds, 0.35% hits. AID 2517. recombinant APE1, TAMRA/BHQ-2 abasic DNA cleavage fluorescence. Potency, µM (top dose mostly 65.8 µM), for inactives: at the highest dose activity change, negative = inhibition, actives largely listed as inhibitors;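 note: potency is the fitted concentration of half-maximal effect; plate controls were vehicle for no effect and reference inhibitor for full effect; nearly all actives have a fitted effect of over 55% in size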
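Incision of a quenched TAMRA/BHQ-2 THF abasic-site duplex (50 nM) by 0.75 nM APE1, after 15 min compound preincubation, measured as fluorescence increase over three 60 s reads. Values normalized to buffer, DMSO and NSC13755 control wells.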
BLM helicase inh: inhibitors of human Bloom syndrome helicase BLM; P54132; recombinant BLM DNA unwinding, fluorescence dequenching; Potency, µM (doses to about 56.1 µM), without a hit: at the top dose activity change, negative = inhibition, hits mostly inhibitors; 350,000 compounds, 0.2% hits;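 note: potency is the fitted concentration of half-maximal effect; plate controls were vehicle for no effect and no enzyme for full effect; nearly all actives have a fitted effect of over 35% in size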
Target sequence (P54132 whole entry, looked up): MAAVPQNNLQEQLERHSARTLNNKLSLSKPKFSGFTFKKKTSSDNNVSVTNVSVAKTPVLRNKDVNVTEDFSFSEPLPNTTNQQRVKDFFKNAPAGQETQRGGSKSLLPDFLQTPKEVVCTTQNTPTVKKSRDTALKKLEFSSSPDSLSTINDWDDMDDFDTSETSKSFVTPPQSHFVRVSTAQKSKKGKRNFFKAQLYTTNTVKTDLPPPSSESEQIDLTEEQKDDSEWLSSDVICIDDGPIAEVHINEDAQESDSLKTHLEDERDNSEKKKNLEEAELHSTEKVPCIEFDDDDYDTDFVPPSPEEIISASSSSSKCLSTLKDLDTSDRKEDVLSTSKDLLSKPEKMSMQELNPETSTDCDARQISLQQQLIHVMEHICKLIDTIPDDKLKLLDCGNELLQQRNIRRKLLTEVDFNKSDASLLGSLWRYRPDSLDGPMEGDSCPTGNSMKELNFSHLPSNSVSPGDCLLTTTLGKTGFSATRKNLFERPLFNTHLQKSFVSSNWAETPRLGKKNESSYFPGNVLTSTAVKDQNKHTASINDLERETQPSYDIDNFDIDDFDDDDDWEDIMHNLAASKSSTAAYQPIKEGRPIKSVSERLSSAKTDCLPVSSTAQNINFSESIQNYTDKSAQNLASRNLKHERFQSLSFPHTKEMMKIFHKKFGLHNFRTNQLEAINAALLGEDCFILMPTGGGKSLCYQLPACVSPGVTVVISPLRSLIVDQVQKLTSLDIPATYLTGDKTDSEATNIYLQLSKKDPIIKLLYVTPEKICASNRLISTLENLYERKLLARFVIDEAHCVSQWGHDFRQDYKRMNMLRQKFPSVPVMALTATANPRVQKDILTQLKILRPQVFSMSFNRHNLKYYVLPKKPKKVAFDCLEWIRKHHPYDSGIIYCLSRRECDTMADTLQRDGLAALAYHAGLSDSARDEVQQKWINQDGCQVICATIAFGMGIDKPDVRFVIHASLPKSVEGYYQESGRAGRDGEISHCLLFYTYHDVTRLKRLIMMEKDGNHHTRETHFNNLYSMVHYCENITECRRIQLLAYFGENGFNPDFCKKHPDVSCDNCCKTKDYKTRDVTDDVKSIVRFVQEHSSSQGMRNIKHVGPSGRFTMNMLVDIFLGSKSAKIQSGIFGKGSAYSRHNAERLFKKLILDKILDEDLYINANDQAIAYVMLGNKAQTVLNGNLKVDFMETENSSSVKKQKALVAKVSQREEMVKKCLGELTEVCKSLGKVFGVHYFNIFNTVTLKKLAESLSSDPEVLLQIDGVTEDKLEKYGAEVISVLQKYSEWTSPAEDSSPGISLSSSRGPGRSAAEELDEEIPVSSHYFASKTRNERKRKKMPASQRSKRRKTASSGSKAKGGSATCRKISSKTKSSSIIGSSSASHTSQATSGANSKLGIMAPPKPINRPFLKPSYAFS
FEN1 inh-1: inhibitors of human flap endonuclease 1; P39748; Recombinant FEN1 flap cleavage, fluorescence, 15 min; Potency, µM (titrated, usually from 114 µM), for the others: top-dose activity change, negative = inhibition, most hits filed as inhibitors; 390,000 compounds, 0.35% hits; note: potency is the fitted concentration of half-maximal effect; % is set by controls: 0 for no effect and ±100 for the full control effect; nearly all actives have a fitted effect of over 65% in size
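Potency values derive from four-parameter Hill fits of normalized qHTS data. The reaction used 10 nM FEN1 preincubated 15 min at room temperature with compound, then 50 nM DNA substrate, read at 0 and 15 min.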
PI5P4K alpha inh: PI5P4K alpha (human) kinase inhibition. P48426. PI5P4Kalpha enzyme, ADP-Glo luminescence, 60 min; active compounds read low. max response, %. 330,000 compounds, 1.2% hits. AID 652105; active = max response of -50% or lower; inconclusive = between -30% and -50%; inactive = -30% or higher; note: value at the top dose of about 77 µM; % is set by controls: 0 for no effect and ±100 for the full control effect
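qHTS, 1536-well: enzyme/substrate mix, compound by pin tool, 5 microM ATP final; RT 60 min; ADP-Glo reagents 1 (45 min) then 2 (30 min); luminescence.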
FEN1 inh-2: confirmation of human FEN1 inhibitors; Potency, µM, actives largely listed as inhibitors; shares compounds with FEN1 inh-1; FEN1 flap cleavage, TAMRA/BHQ2 fluorogenic DNA substrate; 880 compounds, 79% hits; note: potency is the fitted concentration of half-maximal effect; nearly all actives have a fitted effect of over 60% in size
Numbers without * were called inactive; i = inactive; ? = inconclusive; nt = no result shown; ! = a repeat was not active; [ ] = remark or other dose. Hits are enriched below; roughly 1.5% of the tested compounds scored in any of these assays. Unless noted, calls come from the whole dose curve; as a rule, active = well fitted curve in the direction sought with a large enough effect; inconclusive = small, poorly fitted or top-dose-only effect, or another doubt; inactive = no such curve, though single readings can be large; an effect the other way counts as inactive or inconclusive.

SMILES	RECQ1 inh	GCN5L2 inh	APE1 inh	BLM helicase inh	FEN1 inh-1	PI5P4K alpha inh	FEN1 inh-2
O=C(O)c1ccc2cccnc2c1O	-1%	-1%	-5%	-11%	22µM*	-17	7.6*
OC1OC[C@H](O)[C@H](O)[C@H]1O (stereo partly drawn)	-2%	0%	?	-1%	nt	nt	nt
O=C(COC(=O)c1ccc([N+](=O)[O-])s1)c1ccc[nH]1	nt	-8%	?	nt	-22%	?	3.4*
Cc1ccc(S(=O)(=O)N2CCN(c3nc(-c4ccc(CN5CCNCC5)s4)nc4ccccc34)CC2)cc1	nt	nt	nt	nt	1%	nt	nt
Cc1c(C(=O)O)c(O)cc2c1C(=O)c1c(O)c([C@@H]3O[C@H](CO)[C@@H](O)[C@H](O)[C@H]3O)c(O)c(O)c1C2=O	nt	-9%	14µM*!	nt	?	?	85*
O=C(CCN1C(=O)/C(=C\C=C\c2ccccc2)SC1=S)Nc1ccc(C(=O)O)cc1	nt	?	13µM*	?	-19%	?	?
CC[C@H](NC(=O)[C@H](CCCN=C(N)N)NC(=O)[C@H](Cc1c[nH]c2ccccc12)NC(=O)[C@@H](N)CS)C(=O)N[C@@H](CCCN=C(N)N)C(=O)N[C@@H](Cc1ccc(O)cc1)C(N)=O	0%	?	-4%	20%	nt	nt	nt
O=c1nc(/C=C/c2ccc(-c3ccc(F)cc3)o2)cc(C(F)(F)F)[nH]1	23%	-21%	-3%	-4%	nt	nt	nt
O=C1CN(C(=O)COC(=O)c2ccco2)c2ccccc2N1	nt	1%	18%	nt	7%	-1	nt
CCCCCCCCCCN1CCOCCOCCN(CCCCCCCCCC)CCOCCOCC1	-5%	5%	2%	-3%	nt	nt	nt
O=c1ccc2c(-c3ccccc3)c3ccc(O)cc3oc-2c1	nt	?	?	-16%	45µM*	?	34*
CCN(CC)CCOC(=O)c1ccc(N/C=C(/C#N)c2nc(-c3cccc(OC)c3)cs2)cc1	-10%	-10%	-8%	1%	1%	0	nt
CCOC(=O)C(C)Sc1ccc2nnc(-c3ccc(OCC)cc3)n2n1 (stereo not drawn)	nt	nt	nt	nt	-11%	nt	nt
O=C(O)CCNc1ccc(NCCC(=O)O)c2c1C(=O)c1ccccc1C2=O	nt	-15%	6.7µM*	?	18µM*	-68*	38*
COc1ccc(O)c(C(=O)c2cc(SCC(=O)O)c3nc4sc5c(c4c(=O)n3c2)CCCC5)c1	i	?	?	22µM*	?	?	38*
COc1cc(/C=C2\CCC/C(=C\c3ccc(O)c(OC)c3)C2=O)ccc1O	nt	?	-7%	-6%	?	-8	nt
N#Cc1c(SCC(=O)Nc2ccccc2C(F)(F)F)sc2c(O)cc(=O)[nH]c12	nt	-27%	75%[12.4 µM]	-2%	-20%	?	nt
Nc1ccc(/C=C/c2ccnc3ccccc23)cc1	nt	nt	nt	nt	-7%	nt	nt
CN(C)CCOC(=O)c1ccc2[nH]c3c(c2c1)CSCC3	2%	-8%	-3%	31%	50µM*	-10	85*
COc1ccc2c(c1)N(C)/C(=C/c1cccc[n+]1C)S2	nt	-20%	-19%	88%	20µM*	-2	?
CSc1ccc(/C=C2\C=Cc3cc([N+](=O)[O-])ccc32)cc1	nt	nt	nt	nt	-1%	nt	nt
O=C(O)c1cc(Cl)ccc1-c1ccc(/C=C/c2cc(C(F)(F)F)[nH]c(=O)n2)o1	-1%	0%	-1%	5%	?	-53*	60*
NC(=S)NN=Cc1ccc(-c2ccc(S(=O)(=O)Nc3ncccn3)cc2)o1	nt	?	-28%	nt	79µM*	-55*	24*
COc1ccc(NC(=O)C2CCCN(c3nnc(C)c4c(C)n(-c5ccccc5)nc34)C2)cc1Cl (stereo not drawn)	nt	-26%	nt	-6%	10%	nt	nt
COc1ccc(OC)c(N2C(N)=NC(N)=NC23CCCC3)c1	-4%	-9%	1%	3%	-2%	-6	nt
SMILES	RECQ1 inh	GCN5L2 inh	APE1 inh	BLM helicase inh	FEN1 inh-1	PI5P4K alpha inh	FEN1 inh-2
Cc1ccccc1NC(=O)CSc1n[nH]c(-c2ccco2)n1	-3%	0%	5%	-5%	8%	3	nt
Cc1ccc2c(c1)N(C)/C(=C/c1cccc[n+]1C)S2	nt	-16%	-32%	45%	?	2	38*
COc1ccc(/C=N/Nc2cc(C)nc3ccc(OC)cc23)c(OC)c1	nt	-13%	27µM*	25µM*	22µM*	?	19*
CC(=O)N(c1ccc2ccccc2c1)C1SC(=O)N(c2cccc(C)c2)C1=O (stereo not drawn)	nt	nt	nt	nt	7%	nt	nt
CC(=O)Nc1ccc2c(c1)OCCO2	-1%	-10%	-1%	1%	7%	3	nt
O=S(=O)(O)c1ccc(O)c2cc(Nc3ccccc3)ccc12	nt	nt	nt	nt	7.9µM*	-105*	8.5*
Cc1cc(C)nc(/N=C(\N)Nc2ccc3c(c2)OCCO3)n1	1%	2%	-1%	283%	79µM*	-8	67*
C=C(Br)COC(c1ccco1)[C@H](Cc1ccccc1)NC(=O)OC(C)(C)C (stereo partly drawn)	nt	nt	nt	nt	-25%	nt	nt
CC1CCN(C(=O)COC(=O)c2ccc([N+](=O)[O-])o2)CC1	nt	-3%	-38%	nt	?	2	6*
CCOC(=O)CCCNC(=O)N1CCc2nc(-c3ccc(OC)cc3C)c3c(c2C1)CO[C@@H](c1ccccc1)C3	i[11.5 µM]	nt	-2%[12.4 µM]	-7%[12.4 µM]	nt	nt	nt
COc1cc([N+](=O)[O-])ccc1NC(=O)Nc1cnccn1	nt	?	8%	-13%	-19%	1	?
CC1(C)C(=O)Nc2ccccc2N1C(=O)COC(=O)c1ccc([N+](=O)[O-])o1	nt	-2%	-35%	nt	20µM*	1	19*
O=C(NCCN1C(=O)S/C(=C/c2cccnc2)C1=O)c1cccs1	nt	1%	13%	nt	1%	-9	nt
COc1ccccc1C1N=C(Nc2nc3ccccc3o2)NC2=C1C(=O)CC(C)(C)C2 (stereo not drawn)	nt	nt	nt	nt	-13%	nt	nt
C/C(=N\Nc1nc2ccccc2c(=O)n1O)c1ccco1	nt	-19%	-11%	-5%	?	?	30*

Screening data from PubChem.
